Source: PubChem (Broad Institute)
aSyn UTR act = Activators via SNCA 5'UTR binding, MLPCN | alpha-synuclein 5'UTR reporter, activators screen | activity score, % (tested at 7.5 µM), hits read low | actives 7.1% (n = 300,000) | AID 1814; in the data active = activity score below about -60%
An asterisk follows results filed as active. These entries were drawn from the full list.

What do the screens show for `Cc1nc(NC(=O)c2cccc(-c3cc4ccccc4oc3=O)c2)ccc1Br`?
aSyn UTR act: -81*

What do the screens show for `CCOc1ccccc1NC(=O)n1ncc2c(C)cccc21`?
aSyn UTR act: -68*

Results for COc1ccc(-c2nnc(SCC(=O)c3ccc[nH]3)n2-c2ccccc2)cc1 ?
aSyn UTR act: -70*

How did COc1ccc(C(=O)N/N=C(\C)c2cccc(NC(=O)c3ccc(F)cc3)c2)c(OC)c1 do in these assays?
aSyn UTR act: -66*

Results for Cc1cccc(NC(=O)c2cc3ccccc3o2)c1 ?
aSyn UTR act: -272*

What do the screens show for `O=C(c1cc2ccccc2oc1=O)N(c1ccc(Cl)cc1)C1C=CS(=O)(=O)C1` (configuration not stated)?
aSyn UTR act: -155*

What do the screens show for `N#Cc1cc2c(nc1SCC(N)=O)CCCCC2`?
aSyn UTR act: -77*

Results for C=CCn1c(SCC(N)=O)nc2scc(-c3ccc(C)o3)c2c1=O ?
aSyn UTR act: -84*

What do the screens show for `COCC(=O)Nc1c(C(=O)Nc2ccc3c(c2)OCCO3)oc2ccccc12`?
aSyn UTR act: -72*

What do the screens show for `CCOc1ccc(Nc2nc3ccccc3n3nnnc23)cc1`?
aSyn UTR act: -82*

What do the screens show for `CCC(=O)Nc1cccc(-c2nnc(SCC(=O)c3ccccc3)n2C)c1`?
aSyn UTR act: -103*

Results for CCN(CC)CCCNC1=C(Cl)C(=O)c2ccccc2C1=O ?
aSyn UTR act: 76

How did CC(C)NC(=O)c1nc2ccccc2s1 do in these assays?
aSyn UTR act: -84*

Results for Cc1cccc(NCc2nc3ccccc3n2C)c1 ?
aSyn UTR act: -193*

What do the screens show for `COc1cccc(COc2cc3ccccc3nc2C)c1`?
aSyn UTR act: -96*

What do the screens show for `O=C(NCCc1ccccc1)c1ccc(NS(=O)(=O)c2ccc3[nH]c(=O)[nH]c3c2)cc1`?
aSyn UTR act: -72*

Results for CCN(CC)C(=O)C1CC(c2ccc(OC)cc2)=NO1 (configuration not stated) ?
aSyn UTR act: -103*

What do the screens show for `Clc1ccc(Cl)c(-c2nc(-c3ccncc3)no2)c1`?
aSyn UTR act: -131*

What do the screens show for `CCOC(CNC(=O)c1ccc2nc(N3CCC(C)CC3)sc2c1)OCC`?
aSyn UTR act: -180*

How did CCN(CC)C(=O)Cn1cc(C(=O)C(=O)Nc2ccc3c(c2)OCCO3)c2ccccc21 do in these assays?
aSyn UTR act: -91*

What do the screens show for `Cc1ccc(NC(=O)c2ocnc2C)cc1Cl`?
aSyn UTR act: -240*

Results for Cc1cccc(OCCN2C(=O)c3ccccc3C2=O)c1 ?
aSyn UTR act: -67*

How did Cc1ccc(NC(=O)c2cc(C)on2)cc1 do in these assays?
aSyn UTR act: -96*

Results for C=CC[n+]1c(-c2ccc(Cl)cc2Cl)csc1Nc1ccc(NC(C)=O)cc1 ?
aSyn UTR act: 94

How did Cc1cccc(NC(=O)c2cc(-c3c(C)cc(C)cc3O)n[nH]2)c1 do in these assays?
aSyn UTR act: -123*

Results for Cc1ccc(NC(=O)CSc2nc3ccccc3c3nc4ccccc4n23)cc1 ?
aSyn UTR act: 110

How did O=C(c1cc2ccccc2o1)N1CCCCCC1 do in these assays?
aSyn UTR act: -64*

How did C/C(=N\Nc1ncc(Cl)cc1Cl)c1ccc2c(c1)OCO2 do in these assays?
aSyn UTR act: -79*

How did CN(C)c1ccc(C(=O)c2ccccc2)cc1 do in these assays?
aSyn UTR act: -119*

What do the screens show for `COc1ccc(C2C=C(c3ccccc3)Nc3nnnn32)cc1` (configuration not stated)?
aSyn UTR act: -168*

How did Cc1nc2ccccc2n1/N=C/c1ccc([N+](=O)[O-])o1 do in these assays?
aSyn UTR act: -172*

Results for COc1ccc(C)cc1NC(=O)c1cc2c(s1)CCC2 ?
aSyn UTR act: -143*

How did CC1CCC(NC(=O)Cn2ncc3ccccc32)CC1 (configuration not stated) do in these assays?
aSyn UTR act: -113*

Results for O=C(Nc1ccc2ccccc2c1)c1cccnc1 ?
aSyn UTR act: -161*

Results for Cc1nc2ccccc2c(=O)n1/N=C/c1ccc([N+](=O)[O-])o1 ?
aSyn UTR act: -64*

What do the screens show for `Cc1cc(C)c(OCC(=O)Nc2ccc3c(c2)OCO3)cc1C`?
aSyn UTR act: -112*

How did O=C(/C=C\c1ccco1)Nc1cc([N+](=O)[O-])ccc1F do in these assays?
aSyn UTR act: 97

How did Cc1ccc(N=Nc2ccc3ccccc3c2O)cc1 do in these assays?
aSyn UTR act: 61

How did CC1(C)CN(c2ccc(N3CC(C)(C)C3=O)cc2)C1=O do in these assays?
aSyn UTR act: -70*

Results for CCSc1ncc(/C=N/Nc2ccc(Cl)cc2)n1C ?
aSyn UTR act: -181*

Results for O=C(CCN1C(=O)/C(=C/c2ccccc2Cl)SC1=S)NC1C=CS(=O)(=O)C1 (configuration not stated) ?
aSyn UTR act: -71*

Results for CC(=O)NC1Sc2ccccc2N=C1c1ccccc1 (configuration not stated) ?
aSyn UTR act: -181*

What do the screens show for `Cc1ccsc1/C=N/Nc1ccc(F)cc1F`?
aSyn UTR act: -176*

How did O=C(CN1C(=O)S/C(=C\C=C\c2ccccc2)C1=O)NC1CCS(=O)(=O)C1 (configuration not stated) do in these assays?
aSyn UTR act: -169*

Results for O=C(NCCc1c[nH]c2ccccc12)c1cnc2sccn2c1=O ?
aSyn UTR act: -152*

How did CCC(=O)Nc1ccc(OCc2nc3ccccc3s2)cc1 do in these assays?
aSyn UTR act: -125*

Results for Cc1cccc(/C=C2\CCC(=C3SCCCS3)C2=O)c1 ?
aSyn UTR act: 85

What do the screens show for `c1ccc(-c2cn3nc4c(nc3n2)CCCC4)cc1`?
aSyn UTR act: 109

How did COc1cc(C)ccc1OCCCOc1ccccc1Br do in these assays?
aSyn UTR act: -149*

How did CC1=CC2=NC(=O)/C(=C\c3cccn3CCOc3ccc(C)c(C)c3)C(=N)N2O1 do in these assays?
aSyn UTR act: -95*

How did CCN1C(=O)N/C(=C/c2cc(C)n(Cc3ccccc3)c2C)C1=O do in these assays?
aSyn UTR act: -63*

What do the screens show for `O=[N+]([O-])c1cccc2ccc(/C=C/c3ccc(C(F)(F)F)cc3)nc12`?
aSyn UTR act: -94*

How did Cc1csc(SCC(=O)Nc2nc3ccccc3s2)n1 do in these assays?
aSyn UTR act: -100*

How did O=C(COc1ccc2c(c1)OCO2)Nc1cccc(F)c1 do in these assays?
aSyn UTR act: -94*

Results for Cc1ccccc1NC(=O)c1cc2ccccc2o1 ?
aSyn UTR act: -172*

Results for Fc1ccc(F)c(NC(=S)NCCc2ccccc2)c1 ?
aSyn UTR act: -93*

Results for Cc1cccc(N2CCN(C(=O)CNC(=O)c3ccccc3)CC2)c1C ?
aSyn UTR act: -81*

How did Cc1ccc(C(=O)Nc2nc(-c3cccnc3)cs2)o1 do in these assays?
aSyn UTR act: -101*

Results for Cc1cc2ncc(S(C)(=O)=O)c(N)n2n1 ?
aSyn UTR act: 60

How did O=C(NC(=S)Nc1ccc2c(c1)OCCO2)c1cccc(Br)c1 do in these assays?
aSyn UTR act: -302*

How did COc1cc(C=O)ccc1OCCSc1ccc(Cl)cc1 do in these assays?
aSyn UTR act: -87*

What do the screens show for `O=c1c2cc(-c3ccccc3)sc2ncn1-n1cccc1`?
aSyn UTR act: -255*
